Test results reported in PubChem BioAssay (Tox21).
“And” between values parts separate entries of the source, which are not always exact repeats. Equal values may be shown once. Records with an inconclusive call do not appear. A call without a number means that no potency is given here. The source made the active and inactive calls. The call rests on the fitted dose curve; in most records, active means well fitted cell-killing curve with a large enough effect in the repeat runs; inconclusive means weak or mixed curves, or effect the other way; inactive means flat fitted curve, though single readings scatter.
Potency means the concentration at half of the fitted maximal effect.

Assay: qHTS RealTime-Glo MT Cell Viability Assay in HEK293 cells - 32 hour (AID 1224868); further: nearly all actives have a fitted effect of over 50% in size
Conditions: RealTime-Glo luminescence; series mostly up to 76.8 µM
From the text: National Center for Advancing Translational Sciences [NCATS]
NIH Chemical Genomics Center [NCGC]
U.S. Environmental Protection Agency [EPA]
National Institutes of Environmental Health Sciences [NIEHS]
National Toxicology Program [NTP]
U.S. Food and Drug Administration [FDA]
Measure of cell viability is critical in the cell-base assay. Analysis of cell viability is necessary for the characterization of cell responses to cytotoxic drugs and environmental stress. A RealTime-Glo MT Cell Viability Assay to monitor cell viability in real time of continues cell culture during 40 hours of compound treatment was used to screen Tox21 10K library compounds in Hek293 cells. The RealTime-Glo MT Cell Viability Assay is a nonlytic, homogeneous, bioluminescent method to measure cell viability in real time using a simple, plate-based method. The assay involves adding NanoLuc luciferase and a cell-permeant prosubstrate to cells in culture. Viable cells reduce the proprietary prosubstrate to generate a substrate for NanoLuc luciferase. This substrate diffuses from cells into the surrounding culture medium, where it is rapidly used by the NanoLuc Enzyme to produce a luminescent signal. The signal correlates with the number of viable cells, making the assay well suited for cytotoxicity studies.
Tox21 Assay Protocol Summary:
The mixture of Hek293 cell suspension and reagents were dispensed at 600cells/6 ul/well in 1536-well tissue culture treated black solid bottom plates using a Multidrop dispenser. After the assay plates were incubated at a 37 C/5% CO2 incubator for 5 hours, 23 nL of compounds dissolved in DMSO, positive and negative controls was transferred to the assay plate by a pintool work station. The plates were incubated at 37 C for 40 hours. The luminescence intensity were measured at 0h, 8h, 16h, 24h, 32h and 40h time points using ViewLux plate reader during compound treatment.
In the case of CCCCn1cc[n+](C)c1.[Cl][Fe-]([Cl])([Cl])[Cl], the Potency is reported as “inactive”.
In the case of CSC(=O)c1c(C(F)F)nc(C(F)(F)F)c(C(=O)SC)c1CC(C)C, the Potency is reported as “inactive”.
With CCCCC(CC)COC(=O)OOC(C)(C)C (stereo not given) the Potency was “inactive”.
In the case of Cc1ccc([N+](=O)[O-])[c]2c1[O][Hg]2, the Potency is reported as 3.79 µM (active).
For CCC1(CC)C(=O)N=C(O)NC1=O, the Potency was “inactive”.
With O=[N+]([O-])c1ccc(Cl)c(Cl)c1Cl the Potency was “inactive”.
With CCCCCCCCCCCCCCn1cc[n+](C)c1 the Potency was 8.72 µM (active) and 4.32 µM (active).
For C[C@]12CC[C@H]3[C@@H](CCC4=CC(=O)CC[C@@H]43)[C@@H]1CC[C@@H]2OC(=O)CCc1ccco1, the Potency was “inactive”.
With CCN(CC)Cc1nccn1-c1ccc([N+](=O)[O-])cc1C(=O)c1ccccc1Cl the Potency was “inactive”.
In the case of CCN(CC)CCN1C(=O)CN=C(c2ccccc2F)c2cc(Cl)ccc21, the Potency is reported as “inactive”.
In the case of [O]=[Cr][O][Cr]=[O], the Potency is reported as “inactive”.
In the case of CC(C)C(Br)C(=O)NC(N)=O (stereo not given), the Potency is reported as “inactive”.
In the case of CC1=C2C[C@H]3[C@@H](CC=C4C[C@@H](O)CC[C@@]43C)[C@@H]2CC[C@]12O[C@@H]1C[C@H](C)CN[C@H]1[C@H]2C, the Potency is reported as 16.9 µM (active).
With Clc1ccc(C(c2ccc(Cl)cc2)C(Cl)Cl)cc1 the Potency was 49.8 µM (active) and 43.6 µM (active).
In the case of CNC(=O)CSP(=O)(OC)OC, the Potency is reported as “inactive”.
For ClC1=C(Cl)[C@]2(Cl)[C@H]3[C@H]([C@@H]4C=C[C@H]3C4)[C@@]1(Cl)C2(Cl)Cl, the Potency was 48.9 µM (active) and 49 µM (active).
With CC(Cc1ccc(O)cc1)NCC(O)c1cc(O)cc(O)c1 (stereo not given) the Potency was “inactive”.
With O=c1[nH]c2cc(Cl)ccc2n1C1CCNCC1 the Potency was “inactive”.
In the case of CCCN, the Potency is reported as “inactive”.
In the case of CCC[CH2][Sn]([CH2]CCC)([O]C(C)=O)[O]C(C)=O, the Potency is reported as 0.0783 µM (active).
For CCCCN(CCCC)C(=S)S, the Potency was “inactive”.
In the case of CC(C)=CC1C(C(=O)OC(C#N)c2cccc(Oc3ccccc3)c2)C1(C)C (stereo not given), the Potency is reported as “inactive”.
In the case of O.O.O.O.O.O.O.O=S(=O)([O-])[O-].[Co+2], the Potency is reported as “inactive”.
For O=C1C(Cl)=C(Cl)C(=O)C(Cl)=C1Cl, the Potency was 24.5 µM (active) and 19.5 µM (active).
For CCC[CH2][Sn]([CH2]CCC)([CH2]CCC)[CH2]CCC, the Potency was 8.71 µM (active).
With CCc1cccc(C)c1N(C(=O)CCl)[C@@H](C)COC the Potency was “inactive”.
With N#Cc1c2ccccc2cc2ccccc12 the Potency was “inactive”.
With CCC(C)Nc1c([N+](=O)[O-])cc(C(C)(C)C)cc1[N+](=O)[O-] (stereo not given) the Potency was “inactive”.
With CC(=O)[O-].CC(=O)[O-].[Co+2] the Potency was “inactive”.
For O=c1[nH]c(Cl)c(Cl)cc1Cl, the Potency was “inactive”.
With COc1cnc(OC)n2nc(NS(=O)(=O)c3c(OCC(F)F)cccc3C(F)(F)F)nc12 the Potency was “inactive”.
With N#Cc1sc2c(=O)c3ccccc3c(=O)c=2sc1C#N the Potency was 17.4 µM (active).
With N#CSCc1ccccc1 the Potency was “inactive”.
With CC(C)NCC(O)c1ccccc1Cl (stereo not given) the Potency was “inactive”.
With CC(Cc1ccc2c(c1)OCO2)NO (stereo not given) the Potency was “inactive”.
For CN/C(=N\[N+](=O)[O-])NCc1cnc(Cl)s1, the Potency was “inactive”.
In the case of COP(=O)(OC)Oc1ccc([N+](=O)[O-])cc1, the Potency is reported as “inactive”.
For Nc1c(Cl)c(Cl)c(Cl)c(Cl)c1Cl, the Potency was “inactive”.
With CC(Cl)CCl (stereo not given) the Potency was “inactive”.
With O=[N+]([O-])C(Br)Br the Potency was 55 µM (active).
